Measurements: the supplement of paper PMC4466140

Molecular target: AgAbp1
Assay: SPOT peptide array binding signal intensity (averaged, normalized) (arbitrary units (background-subtracted, floor 0; scale differs between SH3 domains)); higher = stronger binding of the SH3 domain to the peptide
Outline: (§1)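 SH3 domains from four yeast species were expressed as GST fusions in E. coli BL21(DE3) and purified on glutathione Sepharose. Each was incubated at 10 μg/ml overnight at 4°C in TBS-based blocking buffer on cellulose membranes bearing synthetic 15-mer peptides, in which serines replaced cysteines. Bound protein was detected with anti-GST antibody, an HRP anti-mouse secondary and luminol, then imaged and quantified with Genespotter. The binding signal is the normalized, background-subtracted spot intensity averaged over replicates, in arbitrary units that are not the same from one domain to another.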

Row | Binder | SPOT peptide array binding signal intensity
1 | SSSSTPPTLPPRRIE | 7.5

Molecular target: AgBbc1
Assay: as above
Outline: as §1

Row | Binder | SPOT peptide array binding signal intensity
2 | SSSSTPPTLPPRRIE | 673

Molecular target: AgBem1-D1
Assay: as above
Outline: as §1

Row | Binder | SPOT peptide array binding signal intensity
3 | SSSSTPPTLPPRRIE | 42

Molecular target: AgBzz1-D1
Assay: as above
Outline: as §1

Row | Binder | SPOT peptide array binding signal intensity
4 | SSSSTPPTLPPRRIE | 49

Molecular target: AgBzz1-D2
Assay: as above
Outline: as §1

Row | Binder | SPOT peptide array binding signal intensity
5 | SSSSTPPTLPPRRIE | ≤ 0

Molecular target: AgCyk3
Assay: as above
Outline: as §1

Row | Binder | SPOT peptide array binding signal intensity
6 | SSSSTPPTLPPRRIE | 2

Molecular target: AgFus1
Assay: as above
Outline: as §1

Row | Binder | SPOT peptide array binding signal intensity
7 | SSSSTPPTLPPRRIE | ≤ 0

Molecular target: AgHof1
Assay: as above
Outline: as §1

Row | Binder | SPOT peptide array binding signal intensity
8 | SSSSTPPTLPPRRIE | 55

Molecular target: AgHse1
Assay: as above
Outline: as §1

Row | Binder | SPOT peptide array binding signal intensity
9 | SSSSTPPTLPPRRIE | 42.5

Molecular target: AgLsb1
Assay: as above
Outline: as §1

Row | Binder | SPOT peptide array binding signal intensity
10 | SSSSTPPTLPPRRIE | 1840

Molecular target: AgLsb4
Assay: as above
Outline: as §1

Row | Binder | SPOT peptide array binding signal intensity
11 | SSSSTPPTLPPRRIE | 9180

Molecular target: AgMyo5
Assay: as above
Outline: as §1

Row | Binder | SPOT peptide array binding signal intensity
12 | SSSSTPPTLPPRRIE | 93.5

Molecular target: AgNbp2
Assay: as above
Outline: as §1

Row | Binder | SPOT peptide array binding signal intensity
13 | SSSSTPPTLPPRRIE | 10

Molecular target: AgRvs167
Assay: as above
Outline: as §1

Row | Binder | SPOT peptide array binding signal intensity
14 | SSSSTPPTLPPRRIE | 2660

Molecular target: AgSho1
Assay: as above
Outline: as §1

Row | Binder | SPOT peptide array binding signal intensity
15 | SSSSTPPTLPPRRIE | 1

Molecular target: AgSla1-D1-D2
Assay: as above
Outline: as §1

Row | Binder | SPOT peptide array binding signal intensity
16 | SSSSTPPTLPPRRIE | ≤ 0

Molecular target: AgSla1-D3
Assay: as above
Outline: as §1

Row | Binder | SPOT peptide array binding signal intensity
17 | SSSSTPPTLPPRRIE | ≤ 0

Molecular target: CaAbp1-D1
Assay: as above
Outline: as §1

Row | Binder | SPOT peptide array binding signal intensity
18 | SSSSTPPTLPPRRIE | 24

Molecular target: CaAbp1-D2
Assay: as above
Outline: as §1

Row | Binder | SPOT peptide array binding signal intensity
19 | SSSSTPPTLPPRRIE | 34.5

Molecular target: CaBbc1
Assay: as above
Outline: as §1

Row | Binder | SPOT peptide array binding signal intensity
20 | SSSSTPPTLPPRRIE | 1390

Molecular target: CaBem1-D1
Assay: as above
Outline: as §1

Row | Binder | SPOT peptide array binding signal intensity
21 | SSSSTPPTLPPRRIE | 4

Molecular target: CaBzz1-D1
Assay: as above
Outline: as §1

Row | Binder | SPOT peptide array binding signal intensity
22 | SSSSTPPTLPPRRIE | 16

Molecular target: CaBzz1-D2
Assay: as above
Outline: as §1

Row | Binder | SPOT peptide array binding signal intensity
23 | SSSSTPPTLPPRRIE | ≤ 0

Molecular target: CaCyk3
Assay: as above
Outline: as §1

Row | Binder | SPOT peptide array binding signal intensity
24 | SSSSTPPTLPPRRIE | 2

Molecular target: CaFus1
Assay: as above
Outline: as §1

Row | Binder | SPOT peptide array binding signal intensity
25 | SSSSTPPTLPPRRIE | 77

Molecular target: CaHof1
Assay: as above
Outline: as §1

Row | Binder | SPOT peptide array binding signal intensity
26 | SSSSTPPTLPPRRIE | 8.75

Molecular target: CaHse1
Assay: as above
Outline: as §1

Row | Binder | SPOT peptide array binding signal intensity
27 | SSSSTPPTLPPRRIE | 731

Molecular target: CaLsb1
Assay: as above
Outline: as §1

Row | Binder | SPOT peptide array binding signal intensity
28 | SSSSTPPTLPPRRIE | 57.5

Molecular target: CaLsb4
Assay: as above
Outline: as §1

Row | Binder | SPOT peptide array binding signal intensity
29 | SSSSTPPTLPPRRIE | 7260

Molecular target: CaMyo5
Assay: as above
Outline: as §1

Row | Binder | SPOT peptide array binding signal intensity
30 | SSSSTPPTLPPRRIE | ≤ 0

Molecular target: CaNbp2
Assay: as above
Outline: as §1

Row | Binder | SPOT peptide array binding signal intensity
31 | SSSSTPPTLPPRRIE | 76.5

Molecular target: CaRvs167
Assay: as above
Outline: as §1

Row | Binder | SPOT peptide array binding signal intensity
32 | SSSSTPPTLPPRRIE | 2810

Molecular target: CaRvs167-3
Assay: as above
Outline: as §1

Row | Binder | SPOT peptide array binding signal intensity
33 | SSSSTPPTLPPRRIE | 0.25

Molecular target: CaSho1
Assay: as above
Outline: as §1

Row | Binder | SPOT peptide array binding signal intensity
34 | SSSSTPPTLPPRRIE | ≤ 0

Molecular target: CaSla1-D1-D2
Assay: as above
Outline: as §1

Row | Binder | SPOT peptide array binding signal intensity
35 | SSSSTPPTLPPRRIE | 138

Molecular target: CaSla1-D3
Assay: as above
Outline: as §1

Row | Binder | SPOT peptide array binding signal intensity
36 | SSSSTPPTLPPRRIE | ≤ 0

Molecular target: ScAbp1
Assay: as above
Outline: as §1

Row | Binder | SPOT peptide array binding signal intensity
37 | SSSSTPPTLPPRRIE | ≤ 0

Molecular target: ScBbc1
Assay: as above
Outline: as §1

Row | Binder | SPOT peptide array binding signal intensity
38 | SSSSTPPTLPPRRIE | 61.5

Molecular target: ScBem1-D1
Assay: as above
Outline: as §1

Row | Binder | SPOT peptide array binding signal intensity
39 | SSSSTPPTLPPRRIE | 8

Molecular target: ScBzz1-D1
Assay: as above
Outline: as §1

Row | Binder | SPOT peptide array binding signal intensity
40 | SSSSTPPTLPPRRIE | 3

Molecular target: ScBzz1-D2
Assay: as above
Outline: as §1

Row | Binder | SPOT peptide array binding signal intensity
41 | SSSSTPPTLPPRRIE | 2

Molecular target: ScCyk3
Assay: as above
Outline: as §1

Row | Binder | SPOT peptide array binding signal intensity
42 | SSSSTPPTLPPRRIE | 2

Molecular target: ScFus1
Assay: as above
Outline: as §1

Row | Binder | SPOT peptide array binding signal intensity
43 | SSSSTPPTLPPRRIE | ≤ 0

Molecular target: ScHof1
Assay: as above
Outline: as §1

Row | Binder | SPOT peptide array binding signal intensity
44 | SSSSTPPTLPPRRIE | 122

Molecular target: ScHse1
Assay: as above
Outline: as §1

Row | Binder | SPOT peptide array binding signal intensity
45 | SSSSTPPTLPPRRIE | ≤ 0

Molecular target: ScLsb1
Assay: as above
Outline: as §1

Row | Binder | SPOT peptide array binding signal intensity
46 | SSSSTPPTLPPRRIE | 2090

Molecular target: ScLsb2
Assay: as above
Outline: as §1

Row | Binder | SPOT peptide array binding signal intensity
47 | SSSSTPPTLPPRRIE | 1570

Molecular target: ScLsb3
Assay: as above
Outline: as §1

Row | Binder | SPOT peptide array binding signal intensity
48 | SSSSTPPTLPPRRIE | 11000

Molecular target: ScLsb4
Assay: as above
Outline: as §1

Row | Binder | SPOT peptide array binding signal intensity
49 | SSSSTPPTLPPRRIE | 4800

Molecular target: ScMyo3
Assay: as above
Outline: as §1

Row | Binder | SPOT peptide array binding signal intensity
50 | SSSSTPPTLPPRRIE | 111

Molecular target: ScMyo5
Assay: as above
Outline: as §1

Row | Binder | SPOT peptide array binding signal intensity
51 | SSSSTPPTLPPRRIE | 17.5

Molecular target: ScNbp2
Assay: as above
Outline: as §1

Row | Binder | SPOT peptide array binding signal intensity
52 | SSSSTPPTLPPRRIE | ≤ 0

Molecular target: ScPex13
Assay: as above
Outline: as §1

Row | Binder | SPOT peptide array binding signal intensity
53 | SSSSTPPTLPPRRIE | 2100

Molecular target: ScRvs167
Assay: as above
Outline: as §1

Row | Binder | SPOT peptide array binding signal intensity
54 | SSSSTPPTLPPRRIE | 3870

Molecular target: ScSho1
Assay: as above
Outline: as §1

Row | Binder | SPOT peptide array binding signal intensity
55 | SSSSTPPTLPPRRIE | 56.5

Molecular target: ScSla1-D1-D2
Assay: as above
Outline: as §1

Row | Binder | SPOT peptide array binding signal intensity
56 | SSSSTPPTLPPRRIE | 6

Molecular target: ScSla1-D3
Assay: as above
Outline: as §1

Row | Binder | SPOT peptide array binding signal intensity
57 | SSSSTPPTLPPRRIE | 1.75

Molecular target: SpAbp1-D1
Assay: as above
Outline: as §1

Row | Binder | SPOT peptide array binding signal intensity
58 | SSSSTPPTLPPRRIE | ≤ 0

Molecular target: SpBbc1
Assay: as above
Outline: as §1

Row | Binder | SPOT peptide array binding signal intensity
59 | SSSSTPPTLPPRRIE | 0.5

Molecular target: SpBzz1-D1
Assay: as above
Outline: as §1

Row | Binder | SPOT peptide array binding signal intensity
60 | SSSSTPPTLPPRRIE | 219

Molecular target: SpBzz1-D2
Assay: as above
Outline: as §1

Row | Binder | SPOT peptide array binding signal intensity
61 | SSSSTPPTLPPRRIE | ≤ 0

Molecular target: SpCyk3
Assay: as above
Outline: as §1

Row | Binder | SPOT peptide array binding signal intensity
62 | SSSSTPPTLPPRRIE | 4

Molecular target: SpHof1
Assay: as above
Outline: as §1

Row | Binder | SPOT peptide array binding signal intensity
63 | SSSSTPPTLPPRRIE | 4.5

Molecular target: SpHof1-2
Assay: as above
Outline: as §1

Row | Binder | SPOT peptide array binding signal intensity
64 | SSSSTPPTLPPRRIE | 12.2

Molecular target: SpHof1-3
Assay: as above
Outline: as §1

Row | Binder | SPOT peptide array binding signal intensity
65 | SSSSTPPTLPPRRIE | 10

Molecular target: SpHse1
Assay: as above
Outline: as §1

Row | Binder | SPOT peptide array binding signal intensity
66 | SSSSTPPTLPPRRIE | 16

Molecular target: SpLsb1
Assay: as above
Outline: as §1

Row | Binder | SPOT peptide array binding signal intensity
67 | SSSSTPPTLPPRRIE | 3060

Molecular target: SpLsb4
Assay: as above
Outline: as §1

Row | Binder | SPOT peptide array binding signal intensity
68 | SSSSTPPTLPPRRIE | 6340

Molecular target: SpMyo1
Assay: as above
Outline: as §1

Row | Binder | SPOT peptide array binding signal intensity
69 | SSSSTPPTLPPRRIE | 594

Molecular target: SpNbp2
Assay: as above
Outline: as §1

Row | Binder | SPOT peptide array binding signal intensity
70 | SSSSTPPTLPPRRIE | ≤ 0

Molecular target: SpPex13
Assay: as above
Outline: as §1

Row | Binder | SPOT peptide array binding signal intensity
71 | SSSSTPPTLPPRRIE | 4

Molecular target: SpRvs167
Assay: as above
Outline: as §1

Row | Binder | SPOT peptide array binding signal intensity
72 | SSSSTPPTLPPRRIE | 3420

Molecular target: SpSla1-D1-D2
Assay: as above
Outline: as §1

Row | Binder | SPOT peptide array binding signal intensity
73 | SSSSTPPTLPPRRIE | ≤ 0

Molecular target: SpSla1-D3
Assay: as above
Outline: as §1

Row | Binder | SPOT peptide array binding signal intensity
74 | SSSSTPPTLPPRRIE | ≤ 0
